According to PubChem BioAssay:
Active and inactive are the calls of the source. Unless noted, the rule behind the calls is not given here.

Legend:
[1] = test system: XIP peptide (Xip251-270) binding; experiment: small-molecule binders of XIP peptide, primary screen, biochemical, small-molecule microarray, fluorescence 635/667 nm, 0.1 µg/mL protein (AID 1182); settings: fluorescent protein binding, 635 nm, higher = more signal, called active from +8 up or from −8 down
XIP peptide (Xip251-270) = experiment: small-molecule binders of XIP peptide, primary screen, biochemical, small-molecule microarray, fluorescence 635/667 nm, 0.5 µg/mL protein (AID 1183); settings: small-molecule microarray binding, fluorescence 635 nm; higher = more signal
[2] = Plasmodium falciparum growth inhibition, primary screen, strain 3D7, DAPI fluorescence, 100 nL (AID 1184);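 note: parasites grown inside human red blood cells in medium with human serum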; settings: P. falciparum 3D7 growth, 3 d, higher = more signal
[3] = molecular target: Homeobox protein Hox-A13 (Mus musculus) (UniProt Q62424); experiment: inhibitors of HoxA13-DNA binding, primary screen, biochemical, fluorescence polarization, labeled oligonucleotide (AID 1185); settings: 15 min, higher = more signal, called active from +8 up or from −8 down
[4] = inhibitors of hydroxyurea-induced Chk1 phosphorylation, primary screen, imaging, HeLa, phospho-Chk1 antibody, percent positive cells (AID 1186); settings: hydroxyurea-induced phospho-Chk1 immunofluorescence imaging, higher = more signal
[5] = inhibitors of hydroxyurea-induced Chk1 phosphorylation, primary screen, imaging, HeLa, phospho-Chk1 nuclear intensity (AID 1187); settings: hydroxyurea-induced phospho-Chk1 immunofluorescence imaging, higher = more signal

Sequence of Homeobox protein Hox-A13 (Mus musculus) (Q62424 whole entry, looked up): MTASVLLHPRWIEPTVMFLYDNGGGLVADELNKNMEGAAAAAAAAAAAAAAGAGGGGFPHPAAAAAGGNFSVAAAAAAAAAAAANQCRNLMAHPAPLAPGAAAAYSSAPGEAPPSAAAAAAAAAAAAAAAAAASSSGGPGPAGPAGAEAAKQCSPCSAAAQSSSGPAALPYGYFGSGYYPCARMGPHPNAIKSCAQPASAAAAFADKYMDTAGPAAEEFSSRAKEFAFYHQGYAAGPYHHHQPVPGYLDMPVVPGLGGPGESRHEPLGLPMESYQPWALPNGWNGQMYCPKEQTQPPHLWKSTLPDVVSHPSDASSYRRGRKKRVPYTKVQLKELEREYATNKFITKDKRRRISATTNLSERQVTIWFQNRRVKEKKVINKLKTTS

Compound | composite z-score [1] | composite z-score (XIP peptide (Xip251-270)) | z-score [2] | z-score [3] | z-score [4] | z-score [5]
O=C(NCC(O)CO)[C@@]1(CCS(=O)(=O)c2ccccc2)N=C(c2ccc(OCCCO)cc2)O[C@H]1c1ccccc1 (stereo partly drawn) | 2.08 (inactive) | 0.0777 | -2.02 | -4.76 (inactive) | -0.579 (inactive) | -0.282 (inactive)
CC1CC/C=C\[C@H]2OC34C=CCN(c5ccc(Cl)cc5)C(=O)[C@H]3N(CCCCCCO)C(=O)[C@]4(C)C2C(=O)O1 (stereo partly drawn) | 0.675 (inactive) | 0.265 | 0.955 | -5.35 (inactive) | -0.517 (inactive) | -0.187 (inactive)
CC1CC/C=C\[C@H]2OC34C=CCN(CCN5CCOCC5)C(=O)[C@H]3N(CCCO)C(=O)[C@@H]4C2C(=O)O1 (stereo partly drawn) | 0.537 (inactive) | -0.868 | -0.246 | -6.46 (inactive) | 0.58 (inactive) | 0.667 (inactive)
C=C(/C(=C/C[C@@H](OC(C)=O)c1cccc(OCCO)c1)c1cnc2ccccc2c1)C(C)C | -0.136 (inactive) | 0.725 | -2.95 | -5.04 (inactive) | 0.0066 (inactive) | 0.0865 (inactive)
COCCOC(=O)N1C(=O)[C@@]2(c3cc(C#CCCO)ccc31)[C@H](c1ccccc1OCCO)N1[C@H](c3ccccc3)[C@H](c3ccccc3)OC(=O)[C@H]1[C@@H]2C(N)=O | 0.316 (inactive) | 0.732 | -2.22 | -3.69 (inactive) | -0.271 (inactive) | -0.0408 (inactive)
COC(=O)[C@]1(CCC(=O)OC(C)(C)C)N=C(c2ccc(OCCCO)cc2)O[C@@H]1c1ccccc1N=[N+]=[N-] | -0.194 (inactive) | 0.633 | -1.98 | -2.21 (inactive) | 0.0989 (inactive) | 0.562 (inactive)
CC(C)N1C(=O)c2ccccc2[C@@H](C(=O)NCC(F)(F)F)[C@@H]1c1ccc(CO)cc1 | -0.258 (inactive) | -0.245 | 0.872 | -1.73 (inactive) | 0.0626 (inactive) | 0.11 (inactive)
COC(=O)[C@@]1(Cc2ccc(OC)cc2)[C@H]2c3cc(C(=O)N(C)C)[nH]c3C[C@H]2CN1C(=O)c1ccccc1 | 0.0849 (inactive) | -0.197 | -0.0305 | -2.93 (inactive) | -0.041 (inactive) | -0.309 (inactive)
CCOC(=O)c1cn(C[C@H](Cc2ccccc2)NC(=O)N[C@H](CO)CCc2oc(C(C)=O)c(C(=O)OC)c2C(=O)OC)nn1 | 0.534 (inactive) | 0.635 | -1.63 | -2.67 (inactive) | -0.107 (inactive) | 0.432 (inactive)
C=CC[C@@]1(C(=O)N(C)C)N=C(c2ccc(OCCCO)cc2)O[C@@H]1c1ccccc1CN=[N+]=[N-] | 0.161 (inactive) | 0.774 | -2.33 | -4.32 (inactive) | -0.274 (inactive) | -0.052 (inactive)
C=CCC(OC(C)=O)[C@@H]1[C@@H](N(Cc2ccc(-c3cccc(C(F)(F)F)c3)o2)C(=O)Cc2ccc(F)cc2)c2cc(OCCCO)ccc2N1C(=O)Cc1ccc2ccccc2c1 (stereo partly drawn) | -0.068 (inactive) | -0.293 | -0.328 | -0.668 (inactive) | 0.19 (inactive) | 0.0472 (inactive)
COc1ccc([Si](C)(C)[C@@H]2[C@@H](CC(=O)N3CCC[C@H]3CO)O[C@]3(C(=O)N(Cc4ccc(N5CCOC5=O)cc4)c4ccccc43)[C@H]2C)cc1 | 0.56 (inactive) | 0.727 | 0.309 | -3.21 (inactive) | -1.03 (inactive) | -0.48 (inactive)
COC(=O)[C@@]1(Cc2ccccc2)N=C(c2ccc(OCCCO)cc2)O[C@H]1c1ccccc1CN=[N+]=[N-] | -0.139 (inactive) | 0.85 | -2.42 | -1.25 (inactive) | -0.727 (inactive) | -0.906 (inactive)
O=C1NC(=O)C2C1C=CC(C(O)c1ccc([N+](=O)[O-])cc1)N2Nc1ccccn1 (stereo not drawn) | -0.254 (inactive) | 0.726 | 1.21 | -2.37 (inactive) | -0.284 (inactive) | -0.347 (inactive)
CN(C)CCCC[C@@H]1NC(=O)[C@@H]2C[C@H](C(=O)NCCCCCCNC(=O)CS)[C@H](c3ccc(O)cc3)N2C1=O | 0.237 (inactive) | 0.859 | -0.0596 | -1.31 (inactive) | -0.282 (inactive) | -0.405 (inactive)
CC(C)(C)N1CC=CC23O[C@@H]4C=CCOC(=O)[C@@H]4[C@H]2C(=O)N(CCO)[C@@H]3C1=O (stereo partly drawn) | 0.218 (inactive) | 0.57 | 0.885 | -3.33 (inactive) | 0.121 (inactive) | -0.307 (inactive)
CC(C)(C)OC(=O)CC[C@]1(C(=O)NCC(O)CO)N=C(c2ccc(OCCCO)cc2)O[C@H]1c1ccccc1N=[N+]=[N-] (stereo partly drawn) | 3.52 (inactive) | 0.811 | -1.45 | -4.51 (inactive) | 0.0505 (inactive) | 0.259 (inactive)

Compound | composite z-score [1] | composite z-score (XIP peptide (Xip251-270)) | z-score [2] | z-score [3] | z-score [4] | z-score [5]
C=C(CCCC)/C(=C/C[C@H](OC(C)=O)c1cccc(OCCO)c1)c1cnc2ccccc2c1 | -0.0697 (inactive) | 0.0014 | -2.57 | -4.01 (inactive) | -0.549 (inactive) | -0.761 (inactive)
CCCc1cc2c(n1CCc1ccc(Cl)cc1)C(C)C1CN(C(=O)c3ccccc3)C(C)(C(=O)OC)C21 (stereo not drawn) | -0.573 (inactive) | 0.201 | -1.18 | -5.05 (inactive) | 0.853 (inactive) | 0.692 (inactive)
Cc1ccc(S[C@]2(C(=O)NC3CC3)CC(=O)N(C(C)C)[C@@H]2c2ccc(CO)cc2I)cc1 | 0.717 (inactive) | 0.682 | -1.63 | -4.06 (inactive) | -0.248 (inactive) | -0.439 (inactive)
CC(C)=CCCC=C(C)C(O)C1C=CC2C(=O)N(c3ccccc3)C(=O)C2N1Nc1ccc(C#N)cc1 (stereo not drawn) | 1.1 (inactive) | 0.621 | 0.221 | 0.884 (inactive) | -0.0269 (inactive) | -0.294 (inactive)
O=C1O[C@@H](c2ccccc2)[C@@H](c2ccccc2)N2[C@@H](c3ccccc3OCCO)[C@]3(C(=O)Nc4ccc(C#CCCO)cc43)[C@@H](C(=O)NC[C@H](O)c3ccccc3)[C@H]12 | 0.798 (inactive) | 0.816 | -1.81 | -3.98 (inactive) | 0.0469 (inactive) | 0.144 (inactive)
C=CCC(OC(C)=O)[C@@H]1[C@@H](N(Cc2cc3ccccc3o2)C(=O)c2cccc3ccccc23)c2cc(OCCCO)ccc2N1C(=O)c1ccc2ccccc2n1 (stereo partly drawn) | -0.667 (inactive) | 0.202 | -1.99 | -1.2 (inactive) | -0.0897 (inactive) | 0.0983 (inactive)
C=CC[C@@]1(C(=O)OC)N=C(c2ccc(OCCCO)cc2)O[C@@H]1c1ccccc1N=[N+]=[N-] | 0.741 (inactive) | 0.852 | -2.27 | -3.81 (inactive) | -0.312 (inactive) | 0.0948 (inactive)
CO[C@H]1O[C@H](CO)[C@@H](OC(=O)Nc2ccccc2)[C@H](OC(=O)Nc2ccccc2)[C@H]1OC(=O)Nc1ccccc1 | 0.142 (inactive) | 0.69 | -2.51 | -6.21 (inactive) | -0.0874 (inactive) | 0.511 (inactive)
C=C(CCCC)/C(=C/C[C@H](OC(=O)c1ccncc1)c1ccccc1OCCO)c1cc(C(=O)OC)ccc1OC | 0.578 (inactive) | 0.0792 | -3.07 | -4.22 (inactive) | -1.15 (inactive) | -0.733 (inactive)
NC(=O)N1C(=O)C2C(C1=O)C1C=C(CCCO)C2C(c2ccc(CN3CCCC3)cc2)N1Cc1cc2c(cc1Br)OCO2 (stereo not drawn) | 0.224 (inactive) | -0.0073 | -0.459 | -4.36 (inactive) | 0.504 (inactive) | 0.519 (inactive)
COc1ccc(CCNC(=O)[C@@H]2c3ccccc3C(=O)N(Cc3ccccc3OC)[C@H]2c2ccc(CO)cc2)cc1 | 0.675 (inactive) | 0.393 | -0.996 | -4.7 (inactive) | -0.0274 (inactive) | -0.213 (inactive)
C=CCC(OC(C)=O)[C@@H]1[C@@H](N(Cc2ccc(-c3cccc(C(F)(F)F)c3)o2)C(=O)c2ccc(-c3ccccc3)cc2)c2cc(OCCCO)ccc2N1C(=O)c1ccc2ccccc2c1 (stereo partly drawn) | 0.405 (inactive) | -0.378 | -1.26 | -1.43 (inactive) | 0.366 (inactive) | 0.766 (inactive)
CO[C@H]1O[C@H](CO)[C@@H](OC(=O)Nc2ccccc2-c2ccccc2)[C@H](OC(=O)Nc2ccccc2)[C@H]1OC(=O)Nc1ccccc1 | -0.249 (inactive) | 0.915 | -2.14 | -3.21 (inactive) | -0.392 (inactive) | -0.15 (inactive)
CCCCCCc1nc(-c2ccc(-c3ccc(Cl)c(Cl)c3)o2)cc2c1[Si](C(C)C)(C(C)C)OC2 | 0.108 (inactive) | -0.0619 | -2.22 | -3.51 (inactive) | -0.6 (inactive) | -0.222 (inactive)
N#Cc1ccc(-c2cccc(=O)o2)cc1 | 0.37 (inactive) | -0.0086 | 0.944 | 0.108 (inactive) | 0.419 (inactive) | 0.674 (inactive)
C=C(CCCC)/C(=C/C[C@H](OC(=O)c1ccncc1)c1cccc(OCCO)c1)c1cnc2ccccc2c1 | 0.867 (inactive) | 0.654 | -2.97 | -3.75 (inactive) | 0.218 (inactive) | 0.367 (inactive)
